Experimental data: PubChem BioAssay (EPA / NIEHS)
Values joined by “and” are separate entries in the source; they are usually repeats but may differ in a detail not shown here. Equal values may be shown once. Where a structure was tested more than once in an assay, its records may differ in their call. Active and inactive are the calls of the source. Rule for the calls: active = hit-call score of the fitted dose curve at least 0.9, where 1 is the maximum; inactive = score below 0.9.

Test: ATG_TGFb_CIS: Attagene CIS-FACTORIAL HepG2 Assay for human Transforming Growth Factor (TGF) (AID 2282967)
Conditions: HepG2 Attagene CIS TGFb reporter, mRNA transcription; actives raise or lower the signal
Outline: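 After a 24-hour incubation with compound, transfected HepG2 cells were lysed for RNA; reporter cDNA was amplified, fluorescently end-labeled and separated by CE. DMSO served as baseline for bidirectional fits.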

Structure (SMILES) | outcome | AC50
O=c1c(-c2ccc(O)cc2)coc2cc(O)ccc12 | inactive | –
Cc1ccc(S(=O)(=O)O)c(C)c1 | inactive | –
CCCCOCCO | inactive | –
C=C(C)C(=O)OCCC(F)(F)C(F)(F)C(F)(F)C(F)(F)C(F)(F)C(F)(F)F | inactive | –
C[C@@H]1C[C@H]2[C@@H]3CCC4=CC(=O)C=C[C@]4(C)[C@@]3(F)[C@@H](O)C[C@]2(C)[C@@]1(O)C(=O)COP(=O)(O)O | inactive | 473 nM (active)
COc1cc(CCC(=O)CC(=O)CCc2ccc(O)c(OC)c2)ccc1O | inactive | –
FC(F)(I)C(F)(F)C(F)(F)C(F)(F)C(F)(F)C(F)(F)I | inactive | –
CCCCCCCCOC(=O)CCCCCCCCC(=O)OCCCCCCCC | inactive | –
CCc1ccc(CCOc2ccc(CC3SC(=O)NC3=O)cc2)nc1 (stereo not drawn) | inactive | –
Nc1cccc2c(N)cccc12 | inactive | –
CC(O)C(=O)O (stereo not drawn) | inactive | –
O=C(O)c1ccccc1C(c1ccc(O)cc1)c1ccc(O)cc1 | inactive | –
CN1CCN(c2ccccc2/C=C2\SCCN(c3ccc(Cl)c(Cl)c3)C2=O)CC1 | inactive | –
CCC(C)(C)C1CCC(O)CC1 (stereo not drawn) | inactive | –
CN1CCC[C@H]1c1cccnc1 | inactive | –
CCCCCCCCCCCCCCCS(=O)(=O)Oc1ccccc1 | inactive | –
CCCCCCCCCCCCc1ccccc1S(=O)(=O)O | inactive | –
CCCCCCCC(=O)O | inactive | –

Structure (SMILES) | outcome | AC50
CC[C@H](c1ccc(O)cc1)[C@@H](CC)c1ccc(O)cc1 | inactive | –
CCCCC[C@H](O)CC(=O)CCc1ccc(O)c(OC)c1 | inactive | –
CC(C)(C)c1cc(C(C)(C)C)c(O)c(C(C)(C)C)c1 | inactive | –
CCCOC(=O)c1ccc(O)cc1 | inactive | –
CCC(=C(c1ccc(O)cc1)c1ccc(OCCN(C)C)cc1)c1ccccc1 | inactive | –
CC[C@H](C)[C@@H](C(=O)O)n1sc2ccccc2c1=O | inactive | –
O=C(O)Cc1cc(I)c(Oc2cc(I)c(O)c(I)c2)c(I)c1 | inactive | –
O=C1OC2(c3ccccc31)c1cc(Br)c(O)c(Br)c1Oc1c2cc(Br)c(O)c1Br | inactive | –
c1ccc2cc3c(ccc4ccccc43)cc2c1 | inactive | –
ClC1=C(Cl)C(Cl)(Cl)C(Cl)=C1Cl | inactive | –
c1ccc2c(c1)ccc1ccccc12 | inactive | –
NCC(F)(F)C(F)(F)C(F)(F)C(F)(F)C(F)(F)C(F)(F)C(F)(F)F | inactive | –
CCCCCCC(=O)O | inactive | –
CCOC(=O)CC(O)(CC(=O)OCC)C(=O)OCC | inactive | –
OCCC(F)(F)C(F)(F)C(F)(F)C(F)(F)C(F)(F)C(F)(F)F | inactive | 157000 nM (active)
CC#C[C@]1(O)CC[C@H]2[C@@H]3CCC4=CC(=O)CCC4=C3[C@@H](c3ccc(N(C)C)cc3)C[C@@]21C | inactive | 8.06 µM (active) and 26.5 µM (active)
OCCC(F)(F)C(F)(F)C(F)(F)C(F)(F)C(F)(F)C(F)(F)C(F)(F)C(F)(F)F | inactive | –

Test: ATG_VDRE_CIS: Attagene CIS-FACTORIAL HepG2 Assay for human Vitamin D Receptor Element (VDRE) (AID 2282968)
Conditions: HepG2 VDRE cis-reporter transcription, actives raise or lower the signal
Outline: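 Transfected HepG2 reporter cells, chemical treatment 24 h. RNA isolated, cDNA amplified with reporter-specific primers, products analysed by capillary electrophoresis. Endpoint fitted in both directions versus DMSO.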

Structure (SMILES) | outcome | AC50
Cc1ccc(S(=O)(=O)O)c(C)c1 | inactive | –
CCCCOCCO | inactive | –
C=C(C)C(=O)OCCC(F)(F)C(F)(F)C(F)(F)C(F)(F)C(F)(F)C(F)(F)F | inactive | –
C[C@@H]1C[C@H]2[C@@H]3CCC4=CC(=O)C=C[C@]4(C)[C@@]3(F)[C@@H](O)C[C@]2(C)[C@@]1(O)C(=O)COP(=O)(O)O | inactive | –
COc1cc(CCC(=O)CC(=O)CCc2ccc(O)c(OC)c2)ccc1O | – | 13.7 µM (active)
FC(F)(I)C(F)(F)C(F)(F)C(F)(F)C(F)(F)C(F)(F)I | inactive | –
CCCCCCCCOC(=O)CCCCCCCCC(=O)OCCCCCCCC | inactive | –
CCc1ccc(CCOc2ccc(CC3SC(=O)NC3=O)cc2)nc1 (stereo not drawn) | inactive | –
Nc1cccc2c(N)cccc12 | inactive | –
CC(O)C(=O)O (stereo not drawn) | inactive | –
CN1CCN(c2ccccc2/C=C2\SCCN(c3ccc(Cl)c(Cl)c3)C2=O)CC1 | inactive | –
CCC(C)(C)C1CCC(O)CC1 (stereo not drawn) | inactive | –
CN1CCC[C@H]1c1cccnc1 | inactive | –
CCCCCCCCCCCCCCCS(=O)(=O)Oc1ccccc1 | inactive | –
CCCCCCCCCCCCc1ccccc1S(=O)(=O)O | inactive | –
CCCCCCCC(=O)O | inactive | –
CC[C@H](c1ccc(O)cc1)[C@@H](CC)c1ccc(O)cc1 | inactive | 3.47 µM (active) and 2.97 µM (active)
CCCCC[C@H](O)CC(=O)CCc1ccc(O)c(OC)c1 | – | 27.7 µM (active)
CCCOC(=O)c1ccc(O)cc1 | inactive | 139 µM (active)
CCC(=C(c1ccc(O)cc1)c1ccc(OCCN(C)C)cc1)c1ccccc1 | inactive | 3.53 µM (active) and 7.1 µM (active) and 2.37 µM (active)
CC[C@H](C)[C@@H](C(=O)O)n1sc2ccccc2c1=O | inactive | –
O=C(O)Cc1cc(I)c(Oc2cc(I)c(O)c(I)c2)c(I)c1 | – | 18.1 µM (active) and 23 µM (active)
O=C1OC2(c3ccccc31)c1cc(Br)c(O)c(Br)c1Oc1c2cc(Br)c(O)c1Br | inactive | 56.4 µM (active)
c1ccc2cc3c(ccc4ccccc43)cc2c1 | inactive | 7.85 µM (active)
ClC1=C(Cl)C(Cl)(Cl)C(Cl)=C1Cl | – | 14.7 µM (active) and 7.29 µM (active)
c1ccc2c(c1)ccc1ccccc12 | inactive | –
NCC(F)(F)C(F)(F)C(F)(F)C(F)(F)C(F)(F)C(F)(F)C(F)(F)F | inactive | –
CCCCCCC(=O)O | inactive | –
CCOC(=O)CC(O)(CC(=O)OCC)C(=O)OCC | inactive | –
OCCC(F)(F)C(F)(F)C(F)(F)C(F)(F)C(F)(F)C(F)(F)C(F)(F)C(F)(F)F | – | 25.8 µM (active) and 150 µM (active)
